HT1080NT lethal: kills 2HG-producing HT-1080-NT fibrosarcoma cells; HT-1080-NT fibrosarcoma viability, CellTiter-Glo ATP luminescence, 48 h; Potency, µM (highest dose often 46.1 µM), inactives show at the top dose activity, negative = less viability, most hits filed as cytotoxic; hit rate 1.6% among 360,000;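 further: NT is the 2HG producing partner of a matched IDH1 knockdown line; 0% = DMSO-treated cells and -100% = media-only wells without cells; nearly all actives have a fitted effect of over 55% in size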
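A 48-hour cytotoxicity screen used HT-1080-NT cells plated 2 hours before compound delivery. ATP-based CellTiter-Glo luminescence measured viability, normalized to DMSO and no-cell controls.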
HT1080 IDH1KD tx: HT-1080 IDH1 knockdown cell toxicity (counter line); HT-1080 IDH1 knockdown viability, ATP luminescence, 48 h; Potency, µM (top dose mostly 46.1 µM), without a hit: top-dose activity, negative = toxicity, most hits filed as cytotoxic; hit rate 2% among 360,000; AID 686971;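 further: 0% = DMSO wells and -100% = cell-free medium wells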
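Viability of IDH1-knockdown HT-1080 fibrosarcoma cells was assessed by CellTiter-Glo after 48 h at 37 °C with titrated compound; concentration-effect curves were classified by fit quality and response size.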
S2 tox: viability counter-screen for ATXN expression inhibitors; AID 651635; hit rate 0.49% among 400,000; Potency, µM (titrated, usually from 56.7 µM), hits mostly cytotoxic; S2 cells (HEK-293 line with an ATXN2-luciferase reporter) viability, CellTiter-Fluor protease fluorescence, 24 h; further: nearly all actives have a fitted effect of over 40% in size
ATXN2 expr inh: inhibitors of ATXN2 expression; HEK-293 ATXN2-luciferase reporter, luminescence, 24 h; Potency, µM (doses to about 57 µM), without a hit: at the top dose activity change, negative = inhibition, actives largely listed as inhibitors; hit rate 0.72% among 360,000; AID 1745845; further: on the % scale 0 is the no-effect control and ±100 the full control effect; nearly all actives have a fitted effect of over 55% in size
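ATXN2-luciferase reporter cells (luciferase flanked by upstream and downstream ATXN2 gene portions) were treated 24 h at 37 °C with compounds at up to 57 uM. SteadyGlo luminescence gave expression; GF-AFC fluorescence gave viability.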
HepG2 tox: HepG2 cytotoxicity, counter-screen for TGF-b inhibitors; HepG2 CAGA-GFP viability, ATP luminescence, 18 h; Potency, µM (doses to about 46.1 µM), inactives show at the top dose activity change, negative = cytotoxicity, most hits filed as cytotoxic; hit rate 0.76% among 410,000; AID 588856
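CellTiter-Glo luminescence gave cytotoxicity after 18 hours at 37 degrees C. The cells were HepG2 CAGA-GFP in 1% FBS DMEM, stimulated with 500 pg/mL TGF-beta after compound addition. %Activity was normalised to no-cell wells (complete cell-killing) and DMSO (no toxicity), and curves were fitted and classified.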
TGFb SMAD3 inh: blocks TGF-b signaling. HepG2 CAGA-GFP TGF-b/SMAD3 reporter, GFP fluorescence, 18 h; TGF-beta stimulated, 500 pg/mL final. Potency, µM (doses to about 46.1 µM), for the others: top-dose activity, negative = inhibition, most hits filed as inhibitors. hit rate 1.2% among 410,000. AID 588855; further: on the % scale 0 is the no-effect control and ±100 the full control effect; nearly all actives have a fitted effect of over 65% in size
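Read-out: total well GFP (ex488/em500-530) summed from mean per-cell fluorescence. Cells: HEPG2 CAGA-GFP, 1% FBS DMEM, 18 h at 37 degrees C with 500 pg/mL final TGF-beta. Unstimulated wells served as the full-inhibition control; stimulated DMSO wells = 0%.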
An asterisk follows results filed as active; i = inactive; ? = inconclusive; . = no result shown; + = active, no number; ! = a repeat was not active; [ ] = dose if it differs, or a comment. Sampled rows, rich in hits. Any-hit rate of the full collection: about 3.9%. The call rests on the fitted dose curve; in most records, active means well fitted curve in the direction sought with a large enough effect; inconclusive means small, poorly fitted or top-dose-only effect, or another doubt; inactive means no such curve, though single readings can be large; an effect the other way counts as inactive or inconclusive. Potency means the concentration at half of the fitted maximal effect.

SMILES	HT1080NT lethal	HT1080 IDH1KD tx	S2 tox	ATXN2 expr inh	HepG2 tox	TGFb SMAD3 inh
O=c1[nH]c(C2CCN(S(=O)(=O)c3cccc(C(F)(F)F)c3)CC2)nc2c1nnn2Cc1cccc(F)c1	21µM*	21µM*	i	?	-48%	?
CC(O)(c1ccccc1)c1nc(-c2ccncc2)cs1 (stereo unspecified)	+	0%	i	-64%	-14%	11%
COC(=O)c1cnc(Nc2nc(C(N)Cc3ccc(OC)cc3)cs2)nc1C(F)(F)F (stereo unspecified)	23µM*	?	?	-23%	-86%	?
O=C1CC(c2cccc(Cl)c2Cl)c2cc3c(cc2N1)OCCO3 (stereo unspecified)	.	.	i	-6%	-3%	12%
CCN(Cc1ccccc1)C(=O)Cn1c(=O)n(-c2ccc(C)c(C)c2)c(=O)c2c(C)c(C)sc21	.	.	i	-5%	-15%	?
Oc1ccc(NCc2ccc(OCc3ccccc3)cc2)cc1	23µM*	?	?	?	10µM*!	16µM*
Cc1cc(O)c(-c2cc(O)c(C)cc2O)cc1O	?	?	?	.	22µM*	?
CC(=O)Nc1cccc(NC(=O)c2cccc(-c3ccc(O)cc3)c2)c1	-1%	-9%	i	-7%	-21%	-12%
COC(=O)COc1ccc(-c2nnc(Nc3ccc(O)cc3)c3ccccc23)cc1	.	.	?	?	11µM*	?
CCOC(=O)c1[nH]c(C)c(CCC(=O)Nc2cc(Cl)c(OC)cc2OC)c1C	.	.	i	-12%	-15%	-19%
O=S1(=O)CCOC[C@H](CC2CCCCC2)N1Cc1ccccc1Br	-3%	-2%	i	-20%	7.1µM*!	13µM*
CCOc1cc(CNCc2ccccc2)ccc1OCc1ccc(Cl)cc1	15µM*	?	?	?	-97%	?
COc1cc(-c2cnc3ccccc3c2)cc2c1OCCN(S(=O)(=O)C[C@]13CC[C@H](CC1=O)C3(C)C)C2	.	.	i	.	.	.
CCOc1ccc(Br)cc1C1=CC(=O)C[C@H](c2ccc(OC)cc2)C1	?	5.8µM*	i	-5%	-1%	?
CCCc1cc(=O)[nH]c(SCC(=O)Nc2cc(S(=O)(=O)N3CCCCC3)ccc2Cl)n1	6.5µM*	15µM*	i	-6%	-62%	?
CCC1(c2ccccc2)ON(c2c(Br)cccc2Br)C1=O (stereo unspecified)	?	18µM*	?	22µM*	-102%	?
O=C(NCc1ccccc1)C1Cc2c(-c3ccc(Cl)cc3)ccnc2O1 (stereo unspecified)	?	0.73µM*	i	1%	15%	?
O=C(Nc1cccc(-c2nnc(-c3ccccc3)o2)c1)c1ccc(Br)o1	-22%	?	35µM*	?	-45%	?
CC1CC(C)CN(S(=O)(=O)c2ccc(C(=O)Nc3nnc(-c4cccs4)o3)cc2)C1 (stereo unspecified)	14µM*	?	?	?	-21%	-8%
CCOC(=O)C1(C)CCCCCN1C(=O)c1ccc(N(C)C)cc1 (stereo unspecified)	21%	13%	i	-11%	3%	-4%
COCCNc1nc(NCC2CCCCC2)c2sc(-c3ccccc3)cc2n1	18µM*	18µM*	18µM*	35µM*	-102%	?
CCc1ccc(NC(=O)Cn2c(=O)n(CC3CCCO3)c(=O)c3cc(OC)c(OC)cc32)cc1 (stereo unspecified)	.	.	i	9%	3%	-7%
Cc1ccccc1C1(CC(=O)N2CCCCC2c2cccnc2)CC(=O)N(C2CCCC2)C1=O (stereo unspecified)	.	.	i	.	.	.
COC(=O)c1ccc(Oc2cc(C)nc(-n3nc(C)cc3C)n2)cc1	1.3µM*	1.1µM*	i	-33%	-11%	?
Cc1ccc(OCC(=O)Nc2ccc(S(=O)(=O)N(C)C3CCN(C)CC3)cc2)c(C)c1	-26%	-19%	?	?	-33%	-24%
SMILES	HT1080NT lethal	HT1080 IDH1KD tx	S2 tox	ATXN2 expr inh	HepG2 tox	TGFb SMAD3 inh
COC(=O)C1=C(C)N(Cc2ccccc2)C(=NCc2cccc(Cl)c2)N[C@H]1c1ccccc1	-12%	-14%	35µM*	?	-96%	?
CN(Cc1ccc(C#CCCO)cc1)CC1CCCN(CCc2ccc(Cl)cc2)C1 (stereo unspecified)	26µM*	?	?	.	-41%	?
Cc1cccc(N(C)S(=O)(=O)c2ccc(-c3cc(C)no3)s2)c1	?	0.58µM*	i	12%	-27%	11µM*
COc1ccc(OCc2cc(C(=O)NCC3CCOCC3)no2)c(Cl)c1	0%	19%	i	30%	11%	3%
CCOC(=O)COc1ccc(-c2nnn(CC(=O)Nc3ccccc3)n2)cc1	.	.	?	8%	-46%	?
COc1ccc(CCN(C)C(=O)c2cccc(S(=O)(=O)N3CCN(c4ccc(F)cc4)CC3)c2)cc1OC	-14%	?	?	.	-39%	11µM*
Cc1nc([N+](=O)[O-])c(Br)n1CC(=O)c1ccccc1	?	?	i	-11%	0%	?
O=c1c(-c2ccc(O)cc2)coc2cc(OC3O[C@H](CO)[C@H](O)[C@H](O)[C@H]3O)cc(O)c12 (stereo partly specified)	.	.	.	290%	.	.
COc1ccc(CCNC(=O)CSc2cn(CCNC(=O)c3ccccc3F)c3ccccc23)cc1OC	.	.	?	-23%	-34%	?
Nc1nc(N)c2cc(CNc3ccc(Cl)c(Cl)c3)ccc2n1	1.8µM*	3.3µM*	.	.	-121%	?
COc1cc(OC)c(N(C)C(=O)Cn2ncc3c([nH]c4ccccc43)c2=O)cc1Cl	.	.	?	5%	-13%	-17%
